From PubChem BioAssay AID1851 (National Center for Advancing Translational Sciences (NCATS), 2009)
In all, about 16,000 compounds went through this assay and about 5,700 (36%) were called active. Another 24% or so got no clear call; they are omitted. Calls follow the shape of the dose curve; as a rule, active = well fitted curve in the direction sought with a large enough effect; inconclusive = small, poorly fitted or top-dose-only effect, or effect the other way; inactive = no such curve, though single readings can be large or run the other way. This is one part of the list.

Each compound was assayed against Cytochrome P450 1A2 (Homo sapiens) (UniProt P05177) (assay: Cytochrome panel assay with activity outcomes). Settings: recombinant CYP, pro-luciferin dealkylation, luminescence, p450-cyp1a2; series mostly up to 57.1 µM.
% is scaled to controls: 0 for no effect and ±100 for the full control effect.

Chain of Cytochrome P450 1A2 (Homo sapiens) (P05177 whole entry, looked up): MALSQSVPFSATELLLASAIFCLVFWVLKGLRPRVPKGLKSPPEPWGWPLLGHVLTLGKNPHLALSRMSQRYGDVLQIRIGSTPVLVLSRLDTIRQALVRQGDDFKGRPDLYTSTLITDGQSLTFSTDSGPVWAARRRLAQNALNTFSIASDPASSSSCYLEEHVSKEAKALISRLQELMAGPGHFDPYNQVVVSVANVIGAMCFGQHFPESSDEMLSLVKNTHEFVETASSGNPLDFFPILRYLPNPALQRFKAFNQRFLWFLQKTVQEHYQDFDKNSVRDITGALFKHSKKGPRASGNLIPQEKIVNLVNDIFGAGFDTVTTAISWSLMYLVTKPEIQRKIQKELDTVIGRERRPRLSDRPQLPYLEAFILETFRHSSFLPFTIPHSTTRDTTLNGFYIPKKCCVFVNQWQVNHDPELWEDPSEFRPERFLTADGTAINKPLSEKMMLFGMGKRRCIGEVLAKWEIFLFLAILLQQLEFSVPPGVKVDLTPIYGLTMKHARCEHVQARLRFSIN

SMILES	AC50	activity, negative = inhibition
CC(C)(C)C1CCC(OCC(O)CN2CCN(c3ccccc3)CC2)CC1 (configuration not stated)	inactive	
Cc1cc(OCCNCCO)cc(C)c1Cl	2000 nM (active)	
Cc1ccc([N+](=O)[O-])cc1NC(=S)NC(=O)C(C)(C)C	200 nM (active)	
CCCCCCC(C)n1cc(C(C)=O)c(=O)[nH]c1=O (configuration not stated)	inactive	
COc1cccc(C2NC(c3cccc(OC)c3O)C(C)C(=O)C2C)c1O (configuration not stated)	inactive	
CCCCc1c(O)nc(SCCN(C)C)n(-c2ccccc2)c1=O	inactive	
Cc1ccc(/C=N/NC(=O)C2CCN(Cc3ccc(F)cc3Cl)CC2)o1	inactive	
Cc1ccc(NC(=O)c2cc(Cl)nc3ccccc23)cc1	2000 nM (active)	
O=C(c1ccco1)N1CCC2(CCN(Cc3ccccc3)CC2)CC1	inactive	
CCCn1nc(NC(=O)CC(C)C)c2cc3ccccc3nc21	1580 nM (active)	
CCCSC1=C(C#N)C(c2cccnc2)C(C(=O)OCC)=C(c2ccccc2)N1 (configuration not stated)	inactive	
COc1ccc(Oc2ncc3nc(CCc4ccccc4)c(=O)n(C4CC4)c3n2)cc1	12600 nM (active)	
O=C(COc1cccc2ccccc12)NNC(=O)c1cccs1	8910 nM (active)	
NCc1ccc(S(N)(=O)=O)cc1	inactive	
Cc1cc(NC(=O)Nc2ccc3c(ccn3C)c2)sn1	5010 nM (active)	
Cc1ccc(-c2nnc(-c3ccc(NC(=O)c4cccs4)cc3)o2)cc1	inactive	
CC(C)C(NS(=O)(=O)c1cccs1)C(=O)NCCN1CCN(c2ccccc2)CC1 (configuration not stated)	inactive	
NC(=O)c1ccc[n+](CC(=O)OCCC23CC4CC(CC(C4)C2)C3)c1	inactive	
Cc1cccc(-c2nnc(SCc3ccccc3)o2)c1	14100 nM (active)	
CC(C)NC(=O)N1CCCC2(CCN(C(=O)c3cccc(F)c3)CC2)C1	inactive	
CC(=O)c1cn(CCCCCCCCCCn2cc(C(C)=O)c(=O)[nH]c2=O)c(=O)[nH]c1=O	inactive	

SMILES	AC50	activity, negative = inhibition
O=C(O)COC(=O)Cc1ccccc1Nc1c(Cl)cccc1Cl	inactive	
COC(=O)C/C=C\[C@@H](C)[C@@H](/C=N\O[C@@H](C)c1cn([C@H]2COC[C@H]2O)nn1)NS(=O)(=O)c1ccc(C)cc1		-5.92% [at 11.4 µM] (inactive)
CCOc1ccc(C(=O)CCC(=O)O)cc1	inactive	
NC(=O)C1(N2CCCCC2)CCN(C(=O)c2ccc(-n3cnnn3)cc2)CC1	inactive	
COc1ccc2c(c1OC)C(=O)OC2Nc1ncccc1C (configuration not stated)	inactive	
CC(C)CN1CCCC2(CCN(C(=O)c3cnccn3)CC2)C1	inactive	
O=C(Cc1csc(Nc2nc(=S)[nH]c3ccccc23)n1)NCc1cccc(Cl)c1	4470 nM (active)	
CC(C)CN1CCC2(CC1)CCN(C(=O)c1cccc(F)c1)CC2	inactive	
Clc1ccc(CCNc2nc3ccccc3s2)cc1	11200 nM (active)	
COC(=O)Cn1cnc(=O)c(C#N)c1/C=C/N(C)C	inactive	
COc1cc2ccc([C@H](C)NCC#N)cc2cc1OC	501 nM (active)	
Cc1cccc(CNc2nc(-c3cccnc3)nc3ccccc23)c1	631 nM (active)	
Cc1nn(-c2ccccc2)c(N2CCCCC2)c1/C=N/O	1580 nM (active)	
CCC(=O)O[C@@]1(C(=O)CCl)[C@@H](C)C[C@@H]2[C@H]3CCC4=CC(=O)C=C[C@@]4(C)[C@]3(F)[C@@H](O)C[C@@]21C		-9.28% [at 25.6 µM] (inactive)
COC(=O)[C@@]1(Cc2ccc(F)cc2)[C@H]2c3cc(C(=O)N(C)C)n(CCCNc4ccc(C(F)(F)F)cc4Cl)c3C[C@H]2CN1C(=O)c1ccccc1	inactive	
CC(C)(C)C(=O)OCOC(=O)[C@@H]1N2C(=O)[C@@H](NC(=O)[C@H](N)c3ccccc3)[C@H]2SC1(C)C	inactive	
Cc1ccc(NCCC(=O)c2ccc(Cl)c(Cl)c2)cc1	1260 nM (active)	
CO[C@]1(NC(=O)Cc2cccs2)C(=O)N2C(C(=O)O)=C(COC(N)=O)CS[C@H]21	inactive	
[O-][n+]1c(CN2CCCCC2)nc2cccc3c2c1-c1ccccc1-3	1580 nM (active)	
Nn1nnc2ccccc21	12600 nM (active)	
N#Cc1cccc(C(c2nnnn2C2CCCC2)N2CCCCCC2)c1 (configuration not stated)	inactive	

SMILES	AC50	activity, negative = inhibition
C=CC[n+]1c(-c2ccc(C)cc2)csc1NNC(=O)Nc1ccccc1	10000 nM (active)	
O=S(=O)(O)c1ccc2cc(N=Nc3cc(S(=O)(=O)O)c4cccnc4c3O)ccc2c1		-18.8% [at 2.29 µM] (inactive)
O=C1CC(c2ccc3c(c2)OCO3)CN1 (configuration not stated)	12600 nM (active)	
C=CC[C@@H]1C=C[C@H](O/N=C(\C)CCN2CCc3nc(CC)c(CC)cc3C2)[C@H](CO)O1		-3.35% [at 11.4 µM] (inactive)
O=C1c2ccccc2C2=Nc3ccccc3SC(c3ccccc3F)C12 (configuration not stated)	1410 nM (active)	
CN(C)c1ccc(-c2cc(NCc3cccnc3)ncn2)cc1	398 nM (active)	
CCCn1nc2cc(C(=O)NCc3ccccc3OC)ccc2c1OCC	inactive	
OC[C@H]1NC[C@H](O)[C@@H](O)[C@H]1O	inactive	
COc1cc2c(c(O)c1OC)C(=O)C(OC)CCC2 (configuration not stated)	12600 nM (active)	
C/C(=N/NC1=NCCN1)c1cn(C2=NCCN2)nc1C		-13.9% [at 2.29 µM] (inactive)
CCCOc1ccc(C(=O)OCCN(CC)CC)cc1N	5010 nM (active)	
CC(=O)Nc1ccccc1C(=O)C(=O)O	inactive	
S=c1nc[nH]c2c1ncn2Cc1ccco1		-16.3% [at 11.4 µM] (inactive)
Cc1cc2cc3c(C)cc(=O)oc3c(C)c2o1	1000 nM (active)	
Cc1cccc(CNc2cc(-c3ccc(N(C)C)cc3)ncn2)c1	1000 nM (active)	
COc1cc([C@@H](O)CO)ccc1OS(=O)(=O)O	inactive	
Cc1cnn(-c2ccc3nnc(-c4ccc(Cl)cc4)n3n2)c1	398 nM (active)	
Oc1cc(O)c2c(c1)O[C@H](c1ccc(O)c(O)c1)[C@H](O)C2	inactive	
Clc1ccc2[nH]cc(-c3nnnn3-c3ccccc3)c2c1	7940 nM (active)	
CS(=O)(=O)Nc1cccc(-c2ccc3ncnc(N4CCNCC4)c3c2)c1	12600 nM (active)	
